p53 reactivation: restores transcriptional activity of mutant p53 | H1299 p53-A138V BP100-luciferase reporter, luminescence, 24 h | Potency, µM (highest dose often 92.2 µM), for the others: at the highest dose activity change, positive = activation, usual class: activators | 320,000 compounds, 0.063% hits; note: potency is the fitted concentration of half-maximal effect; % of control where 0% means no effect; nearly all actives have a fitted effect of over 45% in size
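H1299 (p53-null), stable ts p53-A138V + BP100-Luc; 1000 cells/well, Opti-MEM/10% FBS; cpd 4 pt, 1:5; 24 h, 37 deg C, 5% CO2; detection reagent 10 min RT; luminescence.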
BRCA1 expr up: BRCA1 expression activation. MCF7-BRCA1-FFLuc reporter, luminescence, 48 h; response scale: scaled: vehicle 0%, 10 µM genistein 100%. Potency, µM (series often up to 46.1 µM), without a hit: at the highest dose activation, actives largely listed as activators. 380,000 compounds, 1.1% hits. AID 624202; note: potency is the fitted concentration of half-maximal effect; nearly all actives have a fitted effect of over 80% in size
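Activators of BRCA1 expression were detected as increased firefly luciferase luminescence in engineered MCF7 cells after 48 h compound incubation. Signals were scaled to genistein 10 microM as full activation.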
RORgamma inh: blocks mouse ROR gamma transcriptional activity | P51450 | Drosophila S2 Gal4-RORgamma UAS-luciferase reporter, 20 h | Potency, µM (titrated, usually from 53.6 µM), for inactives: top-dose activity change, negative = inhibition, most hits filed as inhibitors | 310,000 compounds, 5.4% hits; note: potency is the fitted concentration of half-maximal effect; % is set by controls: 0 for no effect and ±100 for the full control effect; nearly all actives have a fitted effect of over 60% in size
Target sequence (P51450 whole entry, looked up, the tested form may be a part): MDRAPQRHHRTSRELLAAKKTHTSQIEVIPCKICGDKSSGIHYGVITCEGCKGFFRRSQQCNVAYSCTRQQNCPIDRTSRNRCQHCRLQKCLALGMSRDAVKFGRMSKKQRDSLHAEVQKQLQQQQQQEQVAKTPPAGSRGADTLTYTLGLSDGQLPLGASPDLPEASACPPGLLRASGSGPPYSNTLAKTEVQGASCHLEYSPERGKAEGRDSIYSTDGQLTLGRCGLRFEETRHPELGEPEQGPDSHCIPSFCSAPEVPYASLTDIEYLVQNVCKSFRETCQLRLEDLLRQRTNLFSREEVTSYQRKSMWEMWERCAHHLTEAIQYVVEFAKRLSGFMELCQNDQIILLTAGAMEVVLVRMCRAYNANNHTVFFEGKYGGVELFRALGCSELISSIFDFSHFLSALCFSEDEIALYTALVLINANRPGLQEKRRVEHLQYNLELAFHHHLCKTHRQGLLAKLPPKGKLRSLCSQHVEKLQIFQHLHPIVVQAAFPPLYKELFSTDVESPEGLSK
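Schneider cells (Drosophila), stable Gal4 DBD–ROR gamma + UAS-luc; 1 hr cmpd preincubation; Cu2+ induction 700 uM final; 20 hr ambient; luminescence.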
Gal4-VP16 FLuc: Gal4-VP16 reporter inhibition counter-screen; Drosophila S2 Gal4-VP16 UAS-luciferase, luminescence, 20 h; Potency, µM (series often up to 53.6 µM), for the others: at the highest dose activity, negative = inhibition, actives largely listed as inhibitors; 310,000 compounds, 3.5% hits; AID 2546;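 note: Gal4-VP16 expression switched on by copper sulfate through the metallothionein promoter; potency is the fitted concentration of half-maximal effect; % is set by controls: 0 for no effect and ±100 for the full control effect; nearly all actives have a fitted effect of over 50% in size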
Giardia killer: kills Giardia lamblia | AID 540267 | Giardia lamblia trophozoite viability | activity change, % at 7.66 µM, hits read low | 340,000 compounds, 0.15% hits; in the data active = activity change below about -80%; inconclusive = between about -30% and that limit;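 note: parasites exposed to compound for two days anaerobically before the ATP read; % is set by controls: 0 for no effect and ±100 for the full control effect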
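Anaerobic 48 hrs incubation at 37 deg C of 100 trophozoites/well with test compounds; ATPLite 1-Step luminescence, 15-30 min RT, reports cellular ATP as viability.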
ELG1 repair inh: inhibitors of ELG1-dependent DNA repair in HEK293T cells. HEK293T ELG1-luciferase reporter, luminescence, 16 h; DNA damage induced by 5-fluorouridine. Potency, µM (series often up to 46.1 µM), for the others: top-dose activity change, negative = inhibition, most hits filed as inhibitors. 330,000 compounds, 2.3% hits; note: potency is the fitted concentration of half-maximal effect; % is set by controls: 0 for no effect and ±100 for the full control effect; nearly all actives have a fitted effect of over 55% in size
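HEK293T cells expressing luciferase-tagged ELG1 (2,000/well) received 5-Fluorouridine plus compound or DMSO for 16 hr at 37 °C. Luciferase was read by ONE-Glo luminescence after 30 min at room temperature.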
Numbers without * were called inactive; ? = inconclusive; / = not tested or not shown; ! = not active in a repeat; [ ] = another dose, or the depositor's remark. The list is not random: actives were taken first. Their share in the collection is about 7.6%. Unless noted, calls come from the whole dose curve; as a rule, active = well fitted curve in the direction sought with a large enough effect; inconclusive = small, poorly fitted or top-dose-only effect, or another doubt; inactive = no such curve, though single readings can be large; an effect the other way counts as inactive or inconclusive.

SMILES	p53 reactivation	BRCA1 expr up	RORgamma inh	Gal4-VP16 FLuc	Giardia killer	ELG1 repair inh
CCCCn1c(O)c(C(CC)=NCc2cc(OC)cc(OC)c2)c(=O)[nH]c1=O	-14%	-37%	?	-12%	-12	16µM*
O=P(Nc1ccccc1)(Nc1ccccc1)Oc1ccc(Cl)cc1	-2%	-23%	25%	-7%	0	?
C[C@@H]1O[C@@H](OC2CC(O)C3(CO)C4C(CCC3(O)C2)C2(O)CCC(C3=CC(=O)OC3)C2(C)C[C@H]4O)[C@H](O)[C@H](O)[C@H]1O (stereo partly specified)	/	/	12%	-7%	/	/
CCn1c(P(C)(=O)O)nc2ccccc21	6%	11%	-1%	-1%	-26	2%
C[C@]12CC[C@H](O)CC1C(=O)CC1C2CC[C@@]2(C)C1CC[C@@H]2O (stereo partly specified)	4%	-11%	/	/	-16	10%
C=C[C@H]1CN2CC[C@@H]1C[C@H]2[C@@H](O)c1ccnc2ccccc12	/	/	0%[16.9 µM]	5%[17 µM]	/	/
CCOC(=O)C/C(C)=N/NC(=O)COc1ccccc1C	5%	-30%	14µM*	?	-17	8%
Cn1c(O)c(C(=NCCN2CCCCC2)c2ccccc2Cl)c(=O)n(C)c1=O	2%	-3%	0%	-14%	-9	-19%
Cn1c(CN2CCN(C(=O)COc3ccccc3)CC2)nc2cc([N+](=O)[O-])ccc21	-1%	-3%	19%[10 µM]	-4%	-11	?
CCCCn1c(O)c(C(C)=NCc2cc(OC)cc(OC)c2)c(=O)[nH]c1=O	-6%	-37%	7%	-11%	13	23µM*
Oc1ccc2c3c1O[C@H]1c4[nH]c5c(c4C[C@@]4(O)[C@@H](C2)N(CC2CC2)CC[C@]314)C[C@]1(O)[C@H]2Cc3ccc(O)c4c3[C@@]1(CCN2CC1CC1)[C@@H]5O4	/	/	29%	-4%	/	/
O=Cc1cn(Cc2ccccc2F)c2ccccc12	-7%	-44%	2µM*	-15%[10 µM]	-9	?
CC(=O)OC[C@]12C[C@H](OC(=O)CC(C)C)C(C)=C[C@H]1O[C@H]1[C@H](O)[C@@H](OC(C)=O)[C@@]2(C)[C@]12CO2	/	/	0.025µM*	-90%	/	/
COC(=O)c1nc(-c2ccc3c(n2)C(=O)C(N)=C(OC)C3=O)c(N)c(-c2ccc(OC)c(OC)c2O)c1C	11%	-96%	-13%	4%	?	2.1µM*
CC(C)c1ccc(N2C(=O)NC(=O)/C(=C\c3cnc(-c4ccccc4)nc3)C2=O)cc1	8%	35%	1%	-2%	-21	?
CCCNC(=O)N1[C@H]2CC[C@@H]1C(C(=O)OC)=C(c1cc3ccccc3o1)C2	/	-5%	/	/	26	/
Cc1ccc(N2CCN(C(=O)c3cn(CC4CCCCC4)nn3)C(C)C2)cc1 (stereo unspecified)	/	2.5µM*	/	/	15	/
Cc1cccc(NP(=O)(Oc2ccccc2F)Oc2ccccc2F)c1	-4%	-53%	?	-19%	-9	18µM*
Cc1c(Cl)c(=O)oc2cc(OP(=O)(OCCCl)OCCCl)ccc12	/	/	14%[10 µM]	-5%	/	/
C=C(CO)CC1CC(O)[C@]2(C)OC3CC4OC5C[C@]6(C)O[C@]7(C)CCC8OC9C[C@]%10(C)OC%11C(C)=CC(=O)OC%11CC%10OC9C[C@@H](C)C8OC7CC6O[C@]5(C)C/C=C\C4OC3CC2O1 (stereo partly specified)	4%	0%	-16%	-5%	-7	-20%
CCCC(c1nnnn1Cc1cccs1)N1CCN(c2nc3ccccc3s2)CC1 (stereo unspecified)	-1%	-44%	6%	14%	-5	23µM*
C[C@H](CCC(=O)O)C[C@H](C)C[C@H](C)C(=O)/C=C(\O)[C@H](C)C[C@H](C)C/C=C/[C@@H](C)[C@@H](O)[C@@H](C)[C@@H](O)C[C@@H]1CC[C@@](C)(C2CC[C@@](C)([C@@H](C)O)O2)O1 (stereo partly specified)	/	/	?	6.3µM*	/	/
COc1ccc(CC(C)NCCC(c2ccccc2)c2ccccc2)cc1 (stereo unspecified)	/	-75%	/	/	38	-25%
COc1ccc(-n2c(O)c(C=NCc3ccc4c(c3)OCO4)c(=O)[nH]c2=O)cc1	-1%	-16%	15%	-7%	-12	-1%
C[C@@H]1C[C@@H]([C@H](O)CC2CC(=O)NC(=O)C2)C(=O)[C@@H](C)C1	?	-72%	0.32µM*!	0.0089µM*!	-82*	0.29µM*
SMILES	p53 reactivation	BRCA1 expr up	RORgamma inh	Gal4-VP16 FLuc	Giardia killer	ELG1 repair inh
CCCCCCCCCCCCCCCC[n+]1ccccc1	/	-50%	?	16µM*	-13	/
Cc1ccc(N=C=O)cc1N=C=O	/	/	?	12%	/	/
CC1N(C)c2cc(NC(=O)c3ccco3)c(P(=O)(Nc3ccc([N+](=O)[O-])cc3)N3CCOCC3)cc2C1(C)C (stereo unspecified)	-1%	-71%	?	-4%	-29	18µM*
CC1(C)CN=C(Nc2nc3ccccc3s2)S1	?	?	8.9µM*	?	-7	?
O=C1CN=C(c2ccc[nH]2)c2cc(Cl)ccc2N1	-2%	-7%	-25%	1%	10	8.2µM*
CN(N)N=Nc1nc2c([nH]1)c(=O)n(C)c(=O)n2C	-3%	24%	-7%	-5%	-19	-6%
CC1CCN(C(=O)c2ncn(C)c2C(=O)N2CCC(C)CC2)CC1	0%	-2%	/	/	7	?
COc1ccc(CC2NC[C@H](O)[C@H]2OC(C)=O)cc1 (stereo partly specified)	/	/	0.63µM*	0.79µM*	/	/
CCn1nc(-c2cccs2)nc2c(=O)n(C)c(=O)nc1-2	-64%	-105%	0.79µM*	1.3µM*	4	?
CCCCn1c(O)c(C(C)=NCc2cccnc2)c(=O)[nH]c1=O	-2%	-28%	17%	-6%	-10	0%
CC1CC(C)CN(S(=O)(=O)c2ccc3c(c2)oc(=O)n3CC(=O)NCc2cccnc2)C1 (stereo unspecified)	-3%	0%	42%	1%	-15	3.7µM*
O=C(O)c1ccccc1SCC(=O)N1c2ccccc2Sc2ccccc21	-2%	-16%	-12%	14µM*	-15	?
COc1ccc(C/C(=N\OC(C)=O)c2ccc(OC)cc2)cc1	0%	93%	10%	-6%	25	?
CNc1ccc2oc(C[C@@H]3OC4(CC[C@@H]3C)O[C@H](C(C)C(=O)c3ccc[nH]3)[C@H](C)C[C@H]4C)nc2c1C(=O)O (stereo partly specified)	/	/	1.8µM*	/	/	/
CCC(C)C1N=C(c2ccccc2)c2cc(Cl)ccc2N(CC(=O)NCc2ccco2)C1=O (stereo unspecified)	-2%	0%	13%	-22%	-7	-5%
